Bioassay records from PubChem BioAssay.
FadD28 binding: M. tuberculosis FadD28 bisubstrate binding inhibition; FadD28 bisubstrate probe binding, fluorescence polarization; inhibition, % at 12.5 µM; AID 588549; actives 0.22% (n = 360,000); in the data active = inhibition above about 8.5%, passing the limit was not always enough
Rv3671c inh: inhibits the M. tuberculosis serine protease Rv3671c; actives 0.048% (n = 320,000); inhibition, % at 5.96 µM; AID 2606; P9WHR9; in the data active = inhibition above about 38%;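 also: extracellular domain of Rv3671c used as enzyme; 0% = enzyme with DMSO and 100% = no enzyme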
Target sequence (P9WHR9 whole entry, looked up, the tested form may be a part): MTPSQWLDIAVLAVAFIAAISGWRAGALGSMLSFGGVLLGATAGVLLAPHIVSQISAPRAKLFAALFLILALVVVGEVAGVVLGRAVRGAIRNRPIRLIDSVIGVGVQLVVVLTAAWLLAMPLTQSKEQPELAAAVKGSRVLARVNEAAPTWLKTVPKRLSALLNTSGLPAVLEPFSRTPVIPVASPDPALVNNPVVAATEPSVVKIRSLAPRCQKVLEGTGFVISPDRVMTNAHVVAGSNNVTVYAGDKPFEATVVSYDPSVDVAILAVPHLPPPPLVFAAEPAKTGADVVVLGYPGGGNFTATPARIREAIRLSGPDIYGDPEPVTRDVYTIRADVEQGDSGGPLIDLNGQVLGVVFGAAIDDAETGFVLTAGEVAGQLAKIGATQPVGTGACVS
FBA Mtb inh: inhibitors of M. tuberculosis fructose-bisphosphate aldolase; P9WQA3; purified M. tuberculosis FBA, fluorescence read-out; inhibition, % at 1 µM; actives 2.3% (n = 360,000);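 also: 0% = vehicle and 100% = reference inhibitor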
GDH-TPI counter-1: counter-screen for M. tuberculosis FBA inhibitors: GDH-TPI coupled enzymes; inhibition, % at 4.8 µM; actives 1.2% (n = 360,000); GDH-TPI coupled enzyme counterscreen, NADH absorbance; AID 588335; in the data active = inhibition above about 30%;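 also: 0% = DMSO wells and 100% = wells lacking the enzyme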
BioA inh: blocks M. tuberculosis BioA enzyme activity; inhibition, % at 9.99 µM; AID 602481; actives 0.096% (n = 360,000); purified M. tuberculosis BioA enzyme, plate reader; in the data active = inhibition above about 40%
Mtb FBA inh conf: Mtb FBA inhibition, confirmed; actives 78% (n = 5,600); shares compounds with FBA Mtb inh; AID 651616; inhibition, % at 1 µM; purified M. tuberculosis FBA, fluorescence read-out;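 also: 0% = vehicle wells and 100% = reference inhibitor wells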
GDH-TPI counter-2: counter-screen for M. tuberculosis FBA inhibitors: GDH-TPI coupled enzyme inhibition. inhibition, % at 1 µM. GDH-TPI coupled enzyme counterscreen, fluorescence. actives 81% (n = 5,600). shares compounds with FBA Mtb inh; in the data active = inhibition above about 10%
GDH-TPI dose: GDH-TPI dose response counter-screen for Mtb FBA; actives 79% (n = 170); AID 652145; GDH-TPI coupled enzyme assay, fluorescence, artifact counterscreen; IC50, µM; shares compounds with FBA Mtb inh; call rule not given here
The depositor's hits bear a star; ? = inconclusive; / = not tested or not shown; + = active, no number. A selection: hits, their analogues and other compounds. The true share with any hit is near 3%. Rule as the data show it, unless noted: active = inhibition above about 27%; inactive = the rest.

SMILES | FadD28 binding | Rv3671c inh | FBA Mtb inh | GDH-TPI counter-1 | BioA inh | Mtb FBA inh conf | GDH-TPI counter-2 | others
CCOc1ccc(OCCOCCN2CCOCC2)cc1 | -1 | 16 | 2 | 0 | 4 | / | /
COc1ccccc1NC(=O)/C(=C/c1cccs1)NC(=O)c1ccco1 | 0 | -1 | -3 | 19 | 1 | / | /
Fc1ccc2nc(Nc3nc4cc5c(cc4s3)OCCO5)sc2c1 | -2 | 6 | 59* | 16 | -1 | 75* | 63*
Cc1ccc(-c2ccc3c(c2)O[C@H](CN(C)Cc2ccccn2)[C@H](C)CN([C@@H](C)CO)S3(=O)=O)cc1 | / | / | / | / | 0 | / | /
O=C(Nc1nnc(-c2ccncc2)s1)C1CCCO1 (stereo unspecified) | -2 | -1 | 82* | 26 | -3 | 15 | -6 | GDH-TPI dose=2*
Cc1ccc(-n2c(-c3cccs3)nc3nc4ccccc4nc32)cc1 | / | -2 | / | / | / | / | /
COCCNc1nc(-c2ccc(Cl)cc2C)c2sccc2n1 | -3 | / | 69* | 18 | 1 | -4 | -4
O=C(C[C@H]1C[C@@H]2c3cc(NC(=O)C4CCOCC4)ccc3O[C@@H]2[C@@H](CO)O1)NCc1cc(F)ccc1F | / | / | / | / | -1 | / | /
COC(=O)C1=CN(c2cc(C)cc(C)c2)C=C(C(=O)OC)C1c1cccc(F)c1 | -4 | 10 | 2 | -1 | -1 | / | /
CCc1cc2c(COC(=O)c3c(C)noc3C)cc(=O)oc2cc1O | -1 | -9 | 33* | 32* | -1 | 85* | 62*
O=C(C[C@H]1CC[C@@H]2[C@H](COC[C@@H](O)CN2Cc2ccc(F)cc2)O1)N1CCc2ccccc2C1 | / | / | / | / | -1 | / | /
COc1ccc(OC)c(-n2c(C)ccc2-c2ccc(S(C)(=O)=O)cc2)c1 | 0 | -1 | 91* | 19 | -1 | 87* | 97*
CCOC(=O)c1[nH]c2ccc(OC)cc2c1NC(=O)CCN1CCCC(C)C1 (stereo unspecified) | -4 | -2 | 35* | 1 | 0 | + | +
CC(C)CN(C(=O)COC(=O)c1ccccc1NCc1ccco1)c1c(N)n(Cc2ccccc2)c(=O)[nH]c1=O | -3 | 0 | 31* | -1 | 1 | 152* | 123*
CC(=O)N1CCN(c2nc(CC(C)C)c3c(c2C#N)CCC3)CC1 | -2 | 0 | 38* | 17 | 8 | 48* | 35*
CCOC(=O)c1[nH]c2ccc(F)cc2c1NC(=O)Nc1ccccc1OC | -5 | 0 | -3 | 1 | -1 | / | /
Cc1nn(-c2ccc(F)cc2F)c2c1-c1nc(N3CCCC3)ncc1CC2 | -2 | -1 | 30* | 2 | 1 | + | +
OCc1ccc2c(c1)c(-c1ccc3c(c1)OCCO3)c(-c1ccccc1)n2-c1ccccc1 | -3 | 5 | 62* | -2 | 1 | 10 | 3 | GDH-TPI dose=1.4*
CCOc1ccc(C=NNc2ccc(S(=O)(=O)Nc3ccccc3C(=O)O)cc2[N+](=O)[O-])cc1OC | ? | 15 | -2 | 8 | / | / | /
Fc1ccc2nc(Nc3nc4cc5c(cc4s3)OCO5)sc2c1 | -1 | -11 | 38* | 13 | / | 56* | 52*
Cn1c(=O)c2cc(NC(=S)NCc3ccccc3F)ccc2n1C | 1 | / | 57* | 8 | 0 | 18 | 12*
COCC1=C([C@H](O)c2ccccc2)[C@H](CO)[C@@H]2C(=O)N(Cc3ccccc3)C(=O)[C@@H]2C1 | / | / | / | / | 0 | / | /
O=C([C@@H]1[C@@H](CO)[C@@H]2Cn3c(ccc(-c4ccccc4)c3=O)[C@H]1N2CCC(F)(F)F)N1CCOCC1 | / | / | / | / | -2 | / | /
C/C(=N\N=C(N)N)c1ccc(Cl)cc1Cl | -5 | -2 | 28* | 1 | / | 29* | 17*
CCOC(=O)N1CCC(N2CCCC(C(=O)c3ccc4cc(OC)ccc4c3)C2)CC1 (stereo unspecified) | 0 | 4 | 107* | 3 | / | 116* | 91*
SMILES | FadD28 binding | Rv3671c inh | FBA Mtb inh | GDH-TPI counter-1 | BioA inh | Mtb FBA inh conf | GDH-TPI counter-2 | others
COc1cc(-c2nnc(-c3ccccc3)o2)cc(OC)c1OC | -2 | 10 | 8 | 11 | 1 | / | /
Cc1cccc2nc(-c3cccnc3)c(NCCC(C)C)n12 | -2 | -11 | 29* | 4 | / | + | +
COc1ccccc1CCn1cnc2c3cc(C)ccc3n(C)c2c1=O | -1 | -7 | 46* | -7 | -2 | + | +
Cc1noc(C)c1NC(=O)Nc1ccc2c(c1)C(=O)N([C@H](C)CO)C[C@H](C)[C@H](CN(C)C(=O)Nc1ccc3c(c1)OCO3)OCCCC[C@H](C)O2 | / | / | / | / | 0 | / | /
Cc1nn(-c2ccccn2)c2nc(-c3cccs3)cc(C(=O)N3CCOCC3)c12 | -2 | 0 | 105* | 31* | / | 59* | 59*
Cc1cc(-c2ccccc2)nc(N/N=C/c2ccc(N(C)C)cc2)n1 | -1 | 5 | 0 | 31* | / | / | /
Cc1ccc(C(=O)N2N=C(c3ccccc3O)CC2c2ccccc2)cc1 (stereo unspecified) | -2 | -9 | 3 | 4 | 0 | / | /
COc1ccc(/C=C2\C(=N)N3N=C(CC(=O)N4CCOCC4)SC3=NC2=O)cc1 | -1 | 1 | 2 | 10 | -1 | / | /
CCNC(=O)Nc1cc(OC)c(OC)cc1C(=O)O | 1 | -8 | 45* | 20 | -3 | 89* | 78*
O=[N+]([O-])c1ccc(-c2c[nH]c(=S)[nH]2)cc1 | -2 | -1 | -1 | 18 | 2 | / | /
COC(=O)c1cc2c(ccn2-c2ccc(F)cc2)n1CC(=O)N1CCN(C(=O)c2ccco2)CC1 | -3 | -3 | 29* | 12 | 0 | + | 197*
CNC[C@H]1Oc2c(NC(=O)c3cnccn3)cccc2C(=O)N([C@@H](C)CO)C[C@@H]1C | / | / | / | / | 0 | / | /
CCC(C)(C)NC(=O)c1ccc(Sc2nncn2C)c([N+](=O)[O-])c1 | -1 | -6 | 3 | 16 | -10 | / | /
Oc1ccc2c(c1)oc1cc(O)ccc12 | -1 | 11 | 14 | -5 | 2 | / | /
COc1c(Cl)cccc1-c1cn2ccc(C)cc2n1 | -2 | 5 | 38* | 1 | / | 36* | 39*
COc1ccc(CCn2c(=N)c(C(=O)NC3CCCCC3)cc3c(=O)n4ccccc4nc32)cc1 | -2 | -5 | 3 | 8 | -1 | / | /
C=CCn1c(-c2ccc(OC)cc2)nc2ccccc21 | -5 | -6 | 9 | -9 | / | / | /
CC1(C(=O)NCc2cccc(Cl)c2)Cc2c(-c3ccc4c(c3)OCO4)ccnc2O1 (stereo unspecified) | -1 | / | 30* | 10 | 3 | 19 | 21*
